Source: PubChem BioAssay (National Center for Advancing Translational Sciences (NCATS))
Tau FP inhib: qHTS for Inhibitors of Tau Fibril Formation, Fluorescence Polarization. Microtubule-associated protein tau (Homo sapiens), P10636. K18 P301L tau heparin fibrillization, Alexa594 FP, 6 h. Potency, µM (series often up to 57.7 µM), inactives show top-dose activity, negative = inhibition, actives largely listed as inhibitors. hit rate 0.39% among 280,000; note: potency is the fitted concentration of half-maximal effect; nearly all actives have a fitted effect of over 55% in size
Target sequence (P10636 561-689 P618L limits assumed): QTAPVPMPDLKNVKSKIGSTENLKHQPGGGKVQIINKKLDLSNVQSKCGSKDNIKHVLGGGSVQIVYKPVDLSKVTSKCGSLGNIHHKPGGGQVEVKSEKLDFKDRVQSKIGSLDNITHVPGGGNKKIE
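Quantitative HTS format: compounds meet 15 uM recombinant K18 P301L tau and Alexa 594-tau tracer in 100 mM sodium acetate pH 7; 20 uM heparin triggers fibrillization at 37 C over 6 hr; FP gives the signal.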
USP1 inh: Inhibitors of USP1/UAF1: Primary Screen; recombinant USP1/UAF1, Ub-Rhodamine cleavage fluorescence; Potency, µM (highest dose often 57.1 µM), for the others: top-dose activity change, negative = inhibition, most hits filed as inhibitors; hit rate 0.23% among 390,000; AID 743255, 2014; note: potency is the fitted concentration of half-maximal effect; nearly all actives have a fitted effect of over 60% in size
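High-throughput fluorogenic screen: 1nM USP1/UAF1 complex, Ub-Rho substrate 150nM final, 50mM HEPES pH 7.8 with 0.5mM EDTA, 0.1 mg/ml BSA, 1mM TCEP and 0.01% Tween-20.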
Tau ThT inhib: qHTS for Inhibitors of Tau Fibril Formation, Thioflavin T Binding; Microtubule-associated protein tau (Homo sapiens), P10636; recombinant tau K18 P301L, heparin-induced fibrillization, ThT fluorescence; Potency, µM (highest dose often 57.4 µM), for inactives: at the highest dose activity, negative = inhibition, hits mostly inhibitors; hit rate 2.1% among 270,000; note: potency is the fitted concentration of half-maximal effect; nearly all actives have a fitted effect of over 55% in size
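ThT emission at 510 nm, taken 1 hr after adding 30 uM dye, quantifies aggregates formed when 20 uM heparin acts on human tau K18 P301L for 6 hr at 37 C.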
Coupling enz: qHTS Assay for Inhibitors of Fructose-1,6-bisphosphate Aldolase from Giardia Lamblia: Coupling assay counterscreen; coupling enzyme system counterscreen, AmpLite Red fluorescence; AID 2472, 2010; hit rate 0.67% among 290,000; activity change, negative = inhibition, % at 58.2 µM, hits read low; in the data active = activity change below about -30%
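Coupling enzymes only (glyceraldehyde-3-phosphate) + compound, at 57.5 uM final, 10 min RT; add substrate/coupling/AmpLite Red mix, 20 min RT; fluorescence ex 525/em 598 nm. Actives flag coupling-system interference.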
Tau fluor counter: Counterscreen qHTS for Inhibitors of Tau Fibril Formation, Fluorescence Polarization; tau K18 P301L Alexa594 fluorescence, heparin fibrillization; Potency, µM (series often up to 57.7 µM), for the others: at the top dose activity change, negative = decrease; hit rate 0.93% among 280,000; AID 1463, 2008; note: potency is the fitted concentration of half-maximal effect; nearly all actives have a fitted effect of over 55% in size
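Human tau K18 P301L (15 uM unlabeled, 0.24 uM Alexa 594-labeled) in 100 mM sodium acetate pH 7 with 20 uM heparin, 6 hr at 37 C. ThT 30 uM added, 1 hr ambient; Alexa 594 FP and total fluorescence read at 555/632 nm.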
Numbers without * were called inactive; ? = inconclusive; · = no result shown; ! = not confirmed by another sample; [ ] = dose if it differs, or a comment. Sampled rows, rich in hits. Any-hit rate of the full collection: about 2.3%. Unless noted, calls come from the whole dose curve; as a rule, active = well fitted curve in the direction sought with a large enough effect; inconclusive = small, poorly fitted or top-dose-only effect, or another doubt; inactive = no such curve, though single readings can be large; an effect the other way counts as inactive or inconclusive. % is set by controls: 0 for no effect and ±100 for the full control effect.

SMILES	Tau FP inhib	USP1 inh	Tau ThT inhib	Coupling enz	Tau fluor counter
O=S(=O)(NCc1ccccc1)c1ccc(Cl)cc1	4%	-20%	-12%	3	-9%
CN(C)S(=O)(=O)c1ccc2c(c1)N(CC(=O)N1CCN(c3ccc(F)cc3)CC1)CCS2	?	-29%	-10%	·	-28%
COC(=O)CN1C(=S)N(c2ccc(OC)cc2)C(=O)/C1=C/c1ccc(N2CCOCC2)cc1	13%	28µM*	?	-3	-28%
O=C(C1CCCCC1)N(Cc1cccnc1)c1nc2c(F)cccc2s1	1%	-27%	-9%	·	-6%
N#CC1=C(N)C(C#N)(C#N)[C@H](c2cccnc2)[C@H]2CN(C(=O)OCc3ccccc3)CC=C12	?	0%	16µM*	0	-16%
O=C1NC(=S)N/C1=C/c1cc([N+](=O)[O-])ccc1O	-1%	-20%	16µM*	11	-20%
O=[N+]([O-])c1ccc(Sc2ncccn2)c([N+](=O)[O-])c1	?	0%	13µM*	0	6.3µM*[quencher]
COc1ccccc1NC(=O)C(=O)NCCc1csc(-c2cccc(F)c2)n1	-13%	1%	-7%	·	-24%
O=C(NCc1cccc(F)c1)C1CCN(c2nn3cc(-c4ccc(F)cc4)nc3s2)CC1	-8%	-25%	-13%	·	1%
COc1c(O)cc2oc3cc(O)c(CC=C(C)C)c(O)c3c(=O)c2c1CC=C(C)C	2.8µM*	·	?	-5	2.8µM*[quencher]
COc1ccccc1CNC(=O)C1CCN(S(=O)(=O)c2ccc3c(c2)CCCN3C(C)=O)CC1	-2%	-3%	-4%	·	-10%
CCCc1cc(=O)[nH]c(Nc2cc(C)cc(C)c2)n1	-13%	-25%	-15%	·	?
CCN(CC)c1ccc(/C=N\NC(=O)c2cccc3cc[nH]c23)cc1	-4%	?	6.3µM*	0	14µM*[quencher]
Cn1cccc1/C=C1\SC(=S)N(NC(=O)c2ccc(F)cc2)C1=O	-13%	1%	3.5µM*	2	?
COc1ccc(/C=C/C(=O)Nc2nc(-c3cccs3)ns2)cc1OC	?	-3%	18%	·	-25%
Cc1ccccc1-c1csc(N)n1	·	-27%	·	·	·
Cc1cccc(NC(=O)N2CCN3CCCCC3C2)c1C (stereo not drawn)	-4%	-9%	2%	·	-1%
Cc1cc2nc(CSc3ccccc3)cc(=O)n2[nH]1	4%	-12%	-6%	-31*	-5%
O=C(Cc1ccc(NC(=O)N2CCSc3ncccc32)cc1)NCc1ccccc1	-1%	-27%	5%	·	5%
FC(F)(F)c1ccccc1NC(=S)Nc1cccc2cnccc12	?	-12%	22µM*	-25	-22%
O=C1NC(=S)N/C1=C/c1cccc([N+](=O)[O-])c1O	-8%	-26%	4.5µM*	6	?
CCCc1cc(=O)[nH]c(SCC(=O)NC)n1	-1%	-1%	0%	-1	-1%
COc1cc2c(cc1NC(=O)Nc1ccc(F)cc1)oc1ccccc12	-8%	-13%	-2%	2	6.3µM*[quencher]
CCC(=O)Nc1ccc(-c2cc(-c3ccccc3)nc(-c3ccc(NC(=O)CC)cc3)n2)cc1	11µM*	-14%	-8%	1	?
Cc1sc2ccccc2[n+]1CC(=O)O	32µM*	-9%	28µM*	5	-16%
SMILES	Tau FP inhib	USP1 inh	Tau ThT inhib	Coupling enz	Tau fluor counter
Oc1ccc(/C=N/N2CCN(C3c4ccccc4-c4ccccc43)CC2)cc1	-9%	-1%	-7%	15	?
CN1CCc2nc3sc(C(=O)Nc4c(F)cccc4F)c(N)c3cc2C1	-1%	?	?	·	?
COc1ccc(-c2cn[nH]c2-c2ccc(OCC(=O)NN)cc2O)cc1	·	-21%	·	-2	·
COC(=O)CCCC1=CC2=CC(=O)C(C)(OC(=O)CCc3ccccc3)C(=O)C2=CO1 (stereo not drawn)	?	?	25µM*!	1	?
CCOC(=O)c1cccc(NC(=O)CCn2nc(C)c3c(C)n(-c4ccccc4)nc3c2=O)c1	0%	-6%	12%	·	10%
O=c1[nH][nH]c(=S)n1C1CCCCC1	?	-12%	32µM*	-39*	-26%
